Results: PubChem BioAssay
Calls of active or inactive are those of the source.

How the values were obtained:
[1] = test system: Human papillomavirus type 1a protein E7 (residues 44-93); assay: small molecules binding HPV E7 44-93 – biochemical, small-molecule microarray, residues 44-93, 635 nm fluorescence, primary screen (AID 1108); details: fluorescence 635 nm, higher = more signal;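 note: E7 fragment applied at 1 µg/mL in TBST for 1 h at 4 C; score combines spot fluorescence with its signal to noise ratio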
[2] = hepatitis C replication reporter changes, two-sided – Huh7 cells, luciferase reporter, HCV replication inhibitor project, primary screen (AID 1109); details: Huh7 HCV replicon luciferase reporter, 48 h; higher = more signal;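 note: huh7 hepatoma cells harbouring a luciferase neomycin HCV replicon reporter; luciferase luminescence as measure of HCV replicon replication; test concentration not given here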
[3] = molecular target: Left-right determination factor 2 (Homo sapiens) (UniProt O00292); assay: small molecules binding LEFTY2 protein – biochemical, small-molecule microarray, 635 nm fluorescence scan, primary screen (AID 1110); details: higher = more signal
Left-right determination factor 2 (Homo sapiens), sequence (O00292 whole entry, looked up): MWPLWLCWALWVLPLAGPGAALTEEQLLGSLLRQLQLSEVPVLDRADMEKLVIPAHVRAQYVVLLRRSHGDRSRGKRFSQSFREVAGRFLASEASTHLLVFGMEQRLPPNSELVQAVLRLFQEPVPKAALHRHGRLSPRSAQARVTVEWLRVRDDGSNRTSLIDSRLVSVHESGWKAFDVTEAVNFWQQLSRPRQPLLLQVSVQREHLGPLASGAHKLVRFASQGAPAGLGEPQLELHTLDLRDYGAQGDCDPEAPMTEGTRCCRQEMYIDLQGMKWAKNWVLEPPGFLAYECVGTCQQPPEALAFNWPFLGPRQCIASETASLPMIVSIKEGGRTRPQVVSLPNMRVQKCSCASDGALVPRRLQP

[4] = molecular target: Calmodulin-1 (Homo sapiens) (UniProt P0DP23); assay: small molecules binding calmodulin-1 with EGTA – biochemical, small-molecule microarray, Cy5-labelled CALM1, profiling panel (AID 1111); details: Cy5-CALM1 binding fluorescence, higher = more signal;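 note: labelled calmodulin applied in Tris saline Tween buffer holding calcium plus EGTA and DTT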
[5] = molecular target: Calmodulin-1 (Homo sapiens) (UniProt P0DP23); assay: small molecules binding Ca-loaded calmodulin-1 – biochemical, small-molecule microarray, Cy5-labelled CALM1, plus calcium, artefact control for SMM control-protein annotation, profiling panel (AID 1112); details: Cy5-CALM1 binding fluorescence, higher = more signal;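 note: score merges spot fluorescence with signal to noise from triplicate slides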
[6] = probe aWnt5a binding to arrayed compounds – biochemical, biotinylated probe, 635/667 nm fluorescence, primary screen (AID 1113); details: small-molecule microarray, higher = more signal;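 note: score merges 667 nm fluorescence intensity with signal-to-noise per printed feature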
[7] = probe aShh binding to arrayed compounds – biochemical, biotinylated probe, 635/667 nm fluorescence, primary screen (AID 1114); details: small-molecule microarray, higher = more signal;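 note: probe is biotin-labelled aShh protein from a stem cell growth factor screen; measures binding of labelled protein to compounds printed on the slide; score merges feature fluorescence at 667 nm with signal-to-noise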
[8] = probe aNog binding to arrayed compounds – biochemical, biotinylated probe, 635/667 nm fluorescence, primary screen (AID 1115); details: small-molecule microarray, higher = more signal;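 note: probe is biotinylated aNog protein used at 0.15 µg/mL for 1 h at 4 C; z-score combines 667 nm fluorescence of each spot with its signal to noise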
[9] = molecular target: Torsin-1A-interacting protein 1 (Homo sapiens) (UniProt Q5JTV8); assay: compound microarray binding of lysate hLAP1 – cell lysate, small-molecule microarray, COS7 lysate, 635/667 nm fluorescence, primary screen (AID 1116); details: 635 nm fluorescence, higher = more signal
Torsin-1A-interacting protein 1 (Homo sapiens), sequence (Q5JTV8 whole entry, looked up): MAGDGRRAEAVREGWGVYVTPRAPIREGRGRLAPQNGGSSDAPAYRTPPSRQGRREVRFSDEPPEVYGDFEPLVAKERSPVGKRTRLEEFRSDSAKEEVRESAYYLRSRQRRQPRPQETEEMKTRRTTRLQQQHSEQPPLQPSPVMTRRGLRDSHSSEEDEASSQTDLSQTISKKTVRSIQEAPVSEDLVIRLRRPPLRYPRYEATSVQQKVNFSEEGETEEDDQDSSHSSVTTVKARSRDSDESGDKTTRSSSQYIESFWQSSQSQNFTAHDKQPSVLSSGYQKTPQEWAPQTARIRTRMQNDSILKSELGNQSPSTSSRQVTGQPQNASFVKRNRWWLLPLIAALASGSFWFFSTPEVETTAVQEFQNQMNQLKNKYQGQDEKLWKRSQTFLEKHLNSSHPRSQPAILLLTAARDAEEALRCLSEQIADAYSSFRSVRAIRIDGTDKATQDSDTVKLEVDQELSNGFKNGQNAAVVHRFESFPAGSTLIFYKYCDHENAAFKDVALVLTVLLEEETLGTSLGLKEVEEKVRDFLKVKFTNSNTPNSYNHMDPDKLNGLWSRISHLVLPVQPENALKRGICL

[10] = molecular target: Alpha-bungarotoxin (Bungarus multicinctus) (UniProt P60615); assay: compounds binding labelled alpha-BTX control protein – biochemical, small-molecule microarray, Alexa647 label, 635/667 nm fluorescence, artefact control for SMM control protein annotation, profiling panel (AID 1117); details: alpha-BTX-A647 binding fluorescence, higher = more signal
Alpha-bungarotoxin (Bungarus multicinctus), sequence (P60615 whole entry, looked up): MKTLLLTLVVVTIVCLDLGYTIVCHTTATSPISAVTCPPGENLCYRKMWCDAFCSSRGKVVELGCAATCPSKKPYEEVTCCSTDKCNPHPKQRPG

Albumin (Bos taurus) = Albumin (Bos taurus) (UniProt P02769); assay: compounds binding labelled BSA control protein – biochemical, small-molecule microarray, Alexa647 label, 635/667 nm fluorescence, artefact control for SMM control protein annotation, profiling panel (AID 1118); details: BSA-A647 binding, fluorescence 635 nm, higher = more signal;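 note: score merges 667 nm emission intensity and signal-to-noise per printed compound spot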
Albumin (Bos taurus), sequence (P02769 whole entry, looked up): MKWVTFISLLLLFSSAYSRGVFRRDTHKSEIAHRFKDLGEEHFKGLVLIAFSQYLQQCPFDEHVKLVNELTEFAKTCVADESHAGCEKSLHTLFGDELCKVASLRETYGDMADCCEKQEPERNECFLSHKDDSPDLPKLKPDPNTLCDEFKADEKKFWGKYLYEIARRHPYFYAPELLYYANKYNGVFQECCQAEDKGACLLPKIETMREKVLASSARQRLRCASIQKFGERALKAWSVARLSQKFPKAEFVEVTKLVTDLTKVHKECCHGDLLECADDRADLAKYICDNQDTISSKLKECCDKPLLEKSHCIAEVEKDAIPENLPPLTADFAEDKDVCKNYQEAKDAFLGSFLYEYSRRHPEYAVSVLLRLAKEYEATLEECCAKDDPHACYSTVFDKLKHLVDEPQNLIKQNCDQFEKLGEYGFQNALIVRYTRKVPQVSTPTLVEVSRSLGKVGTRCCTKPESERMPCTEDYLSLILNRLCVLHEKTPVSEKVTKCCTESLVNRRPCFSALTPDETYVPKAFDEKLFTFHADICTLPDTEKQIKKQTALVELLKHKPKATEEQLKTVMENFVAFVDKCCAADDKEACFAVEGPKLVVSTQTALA

[11] = probe aXIP binding to arrayed compounds – biochemical, NeuroSMM set, 635/667 nm fluorescence, primary screen (AID 1119); details: small-molecule microarray, higher = more signal, called active from +8 up or from −8 down;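 note: probe is the protein aXip251-270 applied at 1 µg/mL to compound-printed slides; binding of probe to printed compounds measured as 667 nm fluorescence plus signal to noise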
[12] = probe aNOTCH3 binding on compound microarray – biochemical, small-molecule microarray, 635/667 nm fluorescence, primary screen (AID 1120); details: higher = more signal;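 note: probe is a biotin-tagged antibody raised against NOTCH3 rather than NOTCH3 protein; score merges spot fluorescence near 667 nm with spot signal to noise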
[13] = probe aNOTCH2 binding on compound microarray – biochemical, small-molecule microarray, 635/667 nm fluorescence, primary screen (AID 1121); details: higher = more signal;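 note: score merges feature fluorescence read at 667 nm with its signal to noise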
[14] = molecular target: Carbonic anhydrase 2 (Homo sapiens) (UniProt P00918); assay: compounds binding carbonic anhydrase 2 – biochemical, small-molecule microarray, Alexa647-labelled CAII, profiling panel (AID 1122); details: CAII-A647 binding fluorescence, higher = more signal
[15] = COS7 lysate on small-molecule microarray, probe aHis, 635 nm (AID 1123); details: COS7 cell lysate, fluorescence, higher = more signal;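 note: z-score combines 667nm fluorescence intensity with signal-to-noise per printed compound spot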
[16] = probe aLAP1 signal on lysate-treated microarray – cell lysate, small-molecule microarray, COS7 lysate, primary screen (AID 1124); details: probe aLAP1, fluorescence, higher = more signal;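 note: lysate comes from COS7 cells expressing LAP1 and is applied at 0.3 µg/mL; score merges spot fluorescence near 667 nm with signal-to-noise over triplicate slides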
Sam68 (KHDRBS1) = assay: compounds binding KHDRBS1 protein – biochemical, small-molecule microarray, 635 nm fluorescence, primary screen (AID 1125); details: higher = more signal;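 note: score merges 667 nm channel intensity with signal to noise over triplicate slides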
[17] = test system: Chordin-like protein 2 (CHRDL2); assay: compounds binding chordin-like 2 – biochemical, small-molecule microarray, 635 nm fluorescence, primary screen (AID 1126); details: fluorescence 635 nm, higher = more signal;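 note: printed compound slides probed with Chrdl2 protein at 4 µg/mL for 1 h at 4 C; score merges 667 nm emission intensity with signal to noise over three replicate slides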
[18] = molecular target: Concanavalin-A (Canavalia ensiformis) (UniProt P02866); assay: compounds binding concanavalin A lectin – biochemical, small-molecule microarray, Alexa647 label, 635 nm, artefact control for SMM control protein annotation, primary screen (AID 1127); details: ConA-A647 binding fluorescence, higher = more signal;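 note: z combines 667 nm emission intensity with signal-to-noise across three replicate slides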
Concanavalin-A (Canavalia ensiformis), sequence (P02866 whole entry, looked up): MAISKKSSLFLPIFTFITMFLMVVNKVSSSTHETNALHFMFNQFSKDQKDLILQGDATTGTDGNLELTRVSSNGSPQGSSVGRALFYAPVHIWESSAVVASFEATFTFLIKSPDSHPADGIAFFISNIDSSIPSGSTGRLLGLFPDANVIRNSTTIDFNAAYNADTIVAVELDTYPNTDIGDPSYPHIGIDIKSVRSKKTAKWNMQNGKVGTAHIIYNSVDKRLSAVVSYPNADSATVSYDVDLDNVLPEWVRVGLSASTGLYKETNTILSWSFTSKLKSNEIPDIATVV

Row | SMILES | composite z-score [1] | z-score [2] | composite z-score [3] | composite z-score [4] | composite z-score [5] | composite z-score [6] | composite z-score [7] | composite z-score [8] | composite z-score [9] | composite z-score [10] | composite z-score (Albumin (Bos taurus)) | composite Z-score [11] | composite z-score [12] | composite z-score [13] | composite z-score [14] | composite z-score [15] | composite z-score [16] | composite z-score (Sam68 (KHDRBS1)) | composite z-score [17] | composite z-score [18]
1 | C=CC[C@@]1(C(=O)N(C)C)N=C(c2ccc(OCCCO)cc2)O[C@@H]1c1ccccc1 | 0.242 | -0.624 | 0.191 | 0.401 | 0.621 | 0.233 | 0.246 | -0.42 | 0.961 | 0.826 | 0.434 | -0.593 (inactive) | 0.315 | 0.182 | 0.644 | 2.59 | 1.01 | -0.108 | 0.0028 | 0.148
2 | CN1C(=O)[C@]2(CCC(=O)OC(C)(C)C)N=C(c3ccc(OCCCO)cc3)O[C@@H]2c2ccccc21 | 1.45 | -2.88 | -0.0515 | 0.147 | -0.0006 | 0.0279 | 0.275 | 0.346 | 0.973 | 1.14 | 0.272 | 0.0786 (inactive) | -0.117 | -0.12 | 0.709 | 2.69 | -0.313 | 1.28 | 0.149 | 1.12
3 | NCCCC[C@@H]1NC(=O)[C@H]2C[C@@H](C(=O)NCc3ccc(F)cc3)[C@@H](c3ccc(O)cc3)N2C1=O | 1.18 | -0.0038 | 0.567 | 1.17 | 0.428 | -0.0161 | 0.452 | -0.171 | 2.33 | 1.26 | -0.135 | 0.744 (inactive) | 0.125 | -0.0531 | 0.738 | 2.18 | 0.313 | 1.19 | 0.521 | 1.13
4 | CC(C)C[C@H]1NC(=O)[C@@H](C)NC(=O)[C@@]23C(=O)N[C@@H](Cc4ccccc4)C2[C@H](C)[C@@]2(C)O[C@H]2C3/C=C/C/C=C\CNC1=O (stereo not given in full) | 1.29 | -1.61 | 0.137 | -0.596 | -1.09 | -0.175 | -0.223 | -0.205 | -0.0872 | -0.133 | 0.239 | -0.162 (inactive) | -0.189 | -0.202 | 0.686 | 0.394 | -0.0995 | 0.997 | 0.831 | 0.124
5 | C=CCNC(=O)[C@@H]1[C@H]2C(=O)O[C@H](c3ccccc3)[C@H](c3ccccc3)N2[C@H](c2ccccc2OCCO)[C@@]12C(=O)N(C(=O)OCCOC)c1ccc(C#CCCO)cc12 | 1.34 | -1.82 | 0.0333 | 1.66 | 0.428 | -0.006 | 0.131 | -0.305 | 0.87 | 0.274 | 0.538 | -0.0086 (inactive) | 0.0807 | -0.112 | 0.64 | 0.797 | 0.77 | 1.29 | 0.0117 | 0.953
6 | CCOC(=O)C[C@H]1[C@H](OC(=O)c2cc3ccccc3oc2=O)[C@@H](NC(=O)C2CCCCC2)c2cc(OCCCO)ccc2N1C(=O)Cc1ccc(OC)cc1 | 0.612 | -0.938 | 0.304 | 0.126 | -0.182 | 0.0633 | 0.42 | 0.23 | 0.404 | 0.25 | 0.259 | 0.127 (inactive) | 1.41 | -0.0111 | 0.51 | 0.988 | 0.319 | 0.736 | 0.328 | -0.146
7 | COC(=O)C1=CC(CCCO)=CC(C2CC2)N(Cc2cccc(OC(F)(F)F)c2)C=C1C(=O)OC (stereo not given) | 1.43 | -1.46 | -0.724 | 0.302 | 0.364 | 0.0077 | -0.0035 | 0.374 | -0.302 | 0.0939 | 0.896 | 0.816 (inactive) | -0.0039 | -0.138 | 0.806 | 2.23 | 0.637 | 1.26 | -0.745 | 0.449
8 | COc1ccc(NN2C(C(O)c3ccc(OC)cc3)C=CC3C(=O)N(C4CCCCC4)C(=O)C32)cc1 (stereo not given) | 1.2 | -1.02 | 0.318 | 0.566 | -0.366 | 0.0357 | 0.191 | 0.571 | 0.53 | 1.08 | 0.828 | 0.297 (inactive) | 0.124 | -0.0037 | 0.405 | 1.1 | 0.0023 | 1.28 | -0.138 | 0.872
9 | COCCOC(=O)N1C(=O)[C@@]2(c3cc(C#CCCO)ccc31)[C@H](C(=O)N1CCc3cc(OC)c(OC)cc3C1)[C@H]1C(=O)O[C@H](c3ccccc3)[C@H](c3ccccc3)N1[C@@H]2c1ccccc1OCCO | 1.4 | -1.75 | 0.473 | 1.43 | 0.013 | 0.186 | -0.0146 | 0.596 | 0.325 | 0.477 | 0.357 | 0.471 (inactive) | 0.285 | 0.0401 | 0.422 | 1.2 | 1.01 | 1.32 | 0.855 | 1.13
10 | CCOC(=O)C1=CC[C@@H](c2ccccc2)N(S(=O)(=O)c2ccc(C)cc2)[C@H]1C#N | 0.894 | -1.76 | 0.116 | 0.906 | 0.658 | 0.0044 | -0.16 | -0.59 | 1.03 | -0.06 | 0.721 | 0.718 (inactive) | 0.213 | 0.0362 | 0.76 | 1.67 | 0.254 | 1.2 | -0.232 | 1.15
11 | CCCC[C@H]1OB(O)C[C@H]2C1=C(COC)C[C@H]1C(=O)C=CC(=O)[C@H]12 | 0.275 | -1.33 | 0.594 | -0.321 | -0.728 | -0.101 | 0.0062 | -0.0344 | -0.22 | 0.567 | -0.183 | 0.727 (inactive) | 0.029 | 0.144 | -0.104 | -0.279 | -0.236 | 0.684 | 0.676 | 0.486
12 | COC(=O)[C@@]1(Cc2ccc(OC)cc2)[C@@H]2[C@@H](CC(=O)[C@H]2CC(=O)C(=O)N2CCCC2)CN1C(=O)c1ccccc1 | 0.43 | -1.83 | 0.352 | 2.05 | 1.02 | 1.31 | 2.68 | 2.97 | 2.12 | 1.49 | 0.979 | -0.766 (inactive) | 1.75 | 1 | 0.856 | 3.45 | 0.921 | 1.09 | 0.251 | 1.18
